Rows were chosen to be rich in hits. Some 2.1% of all compounds tested hit in one or more screens of this group.
FUS suppressor = rescues growth of FUS-expressing yeast; S. cerevisiae FUS-expressing, growth rescue, OD600, 24 h; Potency, µM (highest dose often 76.6 µM), most hits filed as activators; actives 0.24% (n = 390,000);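 also: plate controls were DMSO vehicle for no effect and reference control for full effect; nearly all actives have a fitted effect of over 55% in size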
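Toxicity suppression screen in FUS-yeast. Cells induced with 2% galactose, starting OD 0.005, treated 24hr at 30C with compounds at multiple final concentrations; growth by OD600.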
Abeta yeast res = A-beta toxicity reversal in yeast; yeast expressing A-beta42, growth rescue, OD600, 48 h; response scale: 0% DMSO, 100% iron-clioquinol control; Potency, µM (series often up to 46.1 µM), actives largely listed as activators; actives 0.063% (n = 410,000); AID 1347071; also: nearly all actives have a fitted effect of over 55% in size
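Growth rescue measured by 600 nm absorbance after 48 h yeast culture at 30 C with compound. Values normalized between DMSO and an equimolar ferric chloride plus clioquinol control.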
aSyn rescue = inhibitors of alpha-synuclein toxicity in yeast | Yeast expressing alpha-synuclein, growth rescue, BacTiter-Glo, 24 h | Potency, µM (highest dose often 46.1 µM), for inactives: at the top dose growth rescue (activation), most hits filed as activators | actives 0.14% (n = 370,000); also: % of control where 0% means no effect; nearly all actives have a fitted effect of over 65% in size
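Screening used galactose-induced yeast with toxic alpha-synuclein levels, exposed to compound for 24 hr at 30 deg C. Cell growth, read with BacTiter-Glo luminescence, gave the measured signal.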
TDP-43 yeast inh = rescues yeast growth from TDP-43 toxicity. TDP-43 expressing yeast growth rescue, BacTiter-Glo, 24 h. Potency, µM (series often up to 46.1 µM), inactives show at the top dose growth rescue (activation), most hits filed as activators. actives 1.8% (n = 410,000); also: % of control where 0% means no effect; nearly all actives have a fitted effect of over 50% in size
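Readout is BacTiter-Glo luminescence of cell growth, so inhibitors register as activators. TDP-43-expressing yeast at OD600=0.02 in galactose medium, after raffinose pregrowth to mid-log, were incubated with compound for 24 hr at 30 deg C.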
An asterisk follows results filed as active. Calls follow the shape of the dose curve; as a rule, active = well fitted curve in the direction sought with a large enough effect; inconclusive = small, poorly fitted or top-dose-only effect, or another doubt; inactive = no such curve, though single readings can be large; an effect the other way counts as inactive or inconclusive. Potency is read from the fitted curve at half-maximal effect.

How did CCOC(=O)c1c(C=O)c(C)n(Cc2ccc(Cl)cc2)c1C do in these assays?
FUS suppressor: inactive; Abeta yeast res: inactive; aSyn rescue: 8.6%; TDP-43 yeast inh: 35.5µM*

What do the screens show for `COC(=O)c1ccc(/C=C/C(=O)O)cc1`?
FUS suppressor: inactive; Abeta yeast res: inactive; aSyn rescue: -6.6%; TDP-43 yeast inh: 35.5µM*

What do the screens show for `COC(=O)C[C@H]1C=C[C@H](NC(=O)Cc2ccccc2)[C@@H](CO)O1`?
FUS suppressor: inactive; Abeta yeast res: inactive; aSyn rescue: 3.55µM*; TDP-43 yeast inh: 20.9%

Results for COC(=O)C1=C(C)N(c2cc(Cl)cc(Cl)c2)C(=O)C1 ?
FUS suppressor: inactive; Abeta yeast res: inactive; aSyn rescue: -1.2%; TDP-43 yeast inh: 17.8µM*

How did C=Cc1ccc(Cn2c(C(=O)O)c(CNCc3ccc(F)cc3)c3ccc(C)cc32)cc1 do in these assays?
FUS suppressor: 31.6µM*; Abeta yeast res: inactive; TDP-43 yeast inh: 9.0%

Results for Cc1cccc2sc(NC(=O)CN(C)S(=O)(=O)c3ccc(Br)s3)nc12 ?
FUS suppressor: inactive; Abeta yeast res: inactive; aSyn rescue: 5.1%; TDP-43 yeast inh: inconclusive

How did CS(=O)(=O)c1ccc(C(=O)OCC#CCSc2nnc(-c3cccc4ccccc34)o2)cc1 do in these assays?
FUS suppressor: inactive

How did CC(C)c1ccc(Nc2n[nH]c(=S)s2)cc1 do in these assays?
FUS suppressor: inactive; Abeta yeast res: inactive; aSyn rescue: -0.9%; TDP-43 yeast inh: 14.1µM*

What do the screens show for `COc1ccc(Cn2c(C(=O)O)c(CNCCc3cc(OC)ccc3OC)c3ccc(C)cc32)cc1`?
FUS suppressor: 28.2µM*; Abeta yeast res: inactive; TDP-43 yeast inh: 4.2%

How did COc1ccc(C(=O)N2CCCC(C)(C(=O)NS(=O)(=O)C3CC3)C2)cc1 (stereo not drawn) do in these assays?
FUS suppressor: inactive; Abeta yeast res: inactive; aSyn rescue: inconclusive; TDP-43 yeast inh: -6.1%

Results for O=C(c1cccs1)N1CCN(c2ccc(Cl)cc2)CC1 ?
FUS suppressor: inactive; Abeta yeast res: inactive; aSyn rescue: 9.2%; TDP-43 yeast inh: inconclusive

How did COc1cc(F)ccc1-c1csc(C(O)c2ccc(F)cc2)n1 (stereo not drawn) do in these assays?
FUS suppressor: inactive; Abeta yeast res: inconclusive; aSyn rescue: 0.0%; TDP-43 yeast inh: inconclusive

What do the screens show for `CCOC(=O)/C=C/C(=O)OCC(=O)Nc1ccc([N+](=O)[O-])cc1`?
FUS suppressor: inactive; aSyn rescue: -21.5%; TDP-43 yeast inh: 14.1µM*

What do the screens show for `Cc1ccc(NCc2cccn2-c2nnc(N3CCC(C(=O)NCCC(C)C)CC3)s2)cc1`?
FUS suppressor: inconclusive; Abeta yeast res: inactive; TDP-43 yeast inh: 7.7%

Results for Cc1ccc2oc(-c3cccc(N)c3)nc2c1 ?
FUS suppressor: inactive; Abeta yeast res: inactive; aSyn rescue: -2.9%; TDP-43 yeast inh: 12.6µM*

What do the screens show for `COc1ccc(C(=O)CSc2nnc(-c3cccc(Cl)c3)n2Cc2ccco2)cc1`?
FUS suppressor: inactive

What do the screens show for `Cn1c(CNC(=O)CSc2nc(-c3ccccc3F)nc3cc(=O)[nH]n23)nc2ccccc21`?
FUS suppressor: inactive; Abeta yeast res: inactive; TDP-43 yeast inh: 5.2%

How did COc1cc2ncc(S(=O)(=O)c3ccccc3)c(N3CCCC(C)C3)c2cc1OC (stereo not drawn) do in these assays?
FUS suppressor: inconclusive; Abeta yeast res: inactive; aSyn rescue: -1.4%; TDP-43 yeast inh: 28.2µM*

Results for Cc1ccc(CNC(=O)c2cc(-c3ccccc3C)nn2CC2CC(c3cccnc3)=NO2)cc1 (stereo not drawn) ?
FUS suppressor: inactive; Abeta yeast res: inactive; aSyn rescue: 0.4%; TDP-43 yeast inh: inconclusive

What do the screens show for `CCOC(=O)C1CCCN(C2CC(=O)N(c3ccc(C(C)C)cc3)C2=O)C1` (stereo not drawn)?
FUS suppressor: inactive; Abeta yeast res: inactive; aSyn rescue: 5.6%; TDP-43 yeast inh: 35.5µM*

How did N=c1c2c3c(sc2ncn1Nc1ccccc1)CCC3 do in these assays?
FUS suppressor: inactive; Abeta yeast res: inactive; aSyn rescue: -3.8%; TDP-43 yeast inh: 17.8%

How did Cc1ccc2nc(SCC(=O)Nc3ccc(Cl)cc3)nc(=O)n2c1 do in these assays?
FUS suppressor: inactive; Abeta yeast res: inactive; aSyn rescue: 1.3%; TDP-43 yeast inh: 25.4%

What do the screens show for `N#Cc1cccc2c1-c1ccccc1/C2=N/NC(N)=S`?
FUS suppressor: inactive; Abeta yeast res: inactive; aSyn rescue: -8.4%; TDP-43 yeast inh: 11.2µM*

How did O=C(c1cnn(-c2ccc(F)cc2)c1-n1cccc1)N1CCN(c2ccc(Cl)cc2)CC1 do in these assays?
FUS suppressor: inactive; Abeta yeast res: inactive; aSyn rescue: 2.4%; TDP-43 yeast inh: 0.0%

How did CC1Cc2nc(SCC(=O)NCC3CCCO3)n(-c3ccccc3)c(=O)c2S1 (stereo not drawn) do in these assays?
FUS suppressor: inactive; Abeta yeast res: inactive; aSyn rescue: 22.4µM*; TDP-43 yeast inh: -2.5%

Results for S=C(NCCc1ccc(Cl)cc1)NC1CCCCC1 ?
FUS suppressor: inactive; Abeta yeast res: inconclusive; aSyn rescue: -6.7%; TDP-43 yeast inh: 0.0%

How did CC(NS(=O)(=O)OCC(Cl)(Cl)Cl)c1ccc(C(C)(C)C)cc1 (stereo not drawn) do in these assays?
FUS suppressor: inactive; Abeta yeast res: inactive; aSyn rescue: -54.2%; TDP-43 yeast inh: -95.3%

How did Brc1ccccc1-c1nc2c3ccccc3ncn2n1 do in these assays?
FUS suppressor: inactive; Abeta yeast res: inactive; aSyn rescue: -6.0%; TDP-43 yeast inh: 14.1µM*

How did COCCn1nnnc1C(C(C)C)N1CCSCC1 (stereo not drawn) do in these assays?
FUS suppressor: inactive; Abeta yeast res: inactive; aSyn rescue: -1.1%; TDP-43 yeast inh: 24.2%

What do the screens show for `CN1C[C@@H]2C(c3ccc(C(F)(F)F)cc3)C3(c4cccnc4)CC2(C3)[C@H]1c1ccccc1` (stereo partly drawn)?
FUS suppressor: inactive; Abeta yeast res: inactive; aSyn rescue: 1.1%; TDP-43 yeast inh: 10.0%

What do the screens show for `COc1cccc(Nc2ncccc2C(=O)Nc2ccccc2)c1`?
FUS suppressor: inactive; Abeta yeast res: inactive; aSyn rescue: -5.5%; TDP-43 yeast inh: 22.4µM*

What do the screens show for `CSCCC(=O)Nc1cc(S(=O)(=O)N2CCOCC2)ccc1N1CCN(C)CC1`?
FUS suppressor: inactive; Abeta yeast res: inactive; aSyn rescue: 0.8%; TDP-43 yeast inh: -2.3%

What do the screens show for `Cn1c(SCc2cccc(C(F)(F)F)c2)nnc1-c1ccco1`?
FUS suppressor: inactive; Abeta yeast res: inactive; aSyn rescue: 16.9%; TDP-43 yeast inh: 20µM*

Results for Cc1cc(S(=O)(=O)Nc2cccnc2)c(C)s1 ?
FUS suppressor: inactive; Abeta yeast res: inactive; aSyn rescue: -4.4%; TDP-43 yeast inh: -5.7%

Screening data (PubChem BioAssay)
